Screens as filed in PubChem BioAssay.
In the library only some 21% were active in any assay of this set; here they are far more common.
Shiga inhibitor: A qHTS for Small Molecule Inhibitors of Shiga Toxin; Vero cells, Shiga toxin protein synthesis inhibition reporter; inhibition, % at 38.7 µM; 9.2% of 290,000 active; AID 2315, 2010; in the data active means inhibition mostly above about 28%, no sharp cut-off; inactive means mostly below about 43%
Cycloheximide cs: Cycloheximide Counterscreen for Small Molecule Inhibitors of Shiga Toxin; cell reporter, cycloheximide protein synthesis inhibition counterscreen; max response, %; 12% of 300,000 active; in the data active means max response mostly above about 13%, no sharp cut-off; inactive means mostly below about 14%; further: read at 38.3 µM for the half of the compounds with a filed dose
Pf growth 48h: Primary qHTS for delayed death inhibitors of the malarial parasite plastid, 48 hour incubation; P. falciparum luciferase growth in erythrocytes, 48 h; Potency, µM (titrated, usually from 28.7 µM), hits mostly inhibitors; 5.9% of 310,000 active; AID 504832, 2011
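Cell-based growth assay: transgenic P. falciparum expressing firefly luciferase, cultured in red cells within RPMI 1640 containing 0.5% w/v Albumax, 24 mM bicarbonate and gentamycin. A drop in luciferase activity indicates inhibition.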
Sm TGR block: qHTS Assay for the Inhibitors of Schistosoma Mansoni Peroxiredoxins | Schistosoma mansoni thioredoxin glutathione reductase (TGR), Q962Y6 | purified TGR, DTNB reduction, TNB absorbance 405 nm | Potency, µM (highest dose often 114 µM), actives largely listed as inhibitors | 3% of 360,000 active; further: nearly all actives have a fitted effect of over 60% in size
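TGR 20 nM + NADPH 100 uM (dispensed conc.), cpd preinc 15 min RT; start with NADPH (500 uM addition) then DTNB (15 mM addition). Kinetic TNB absorbance, 405 nm filter. Four-parameter Hill fit across titration.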
Pf growth 96h: Primary qHTS for delayed death inhibitors of the malarial parasite plastid, 96 hour incubation; P. falciparum luciferase reporter growth, 96 h; Potency, µM (highest dose often 28.7 µM), hits mostly inhibitors; 6.9% of 320,000 active
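P. falciparum expressing integrated firefly luciferase grown in erythrocytes (2% hematocrit, 0.05% parasitemia final) with compounds for 96 hours at 37 C, 5% CO2. Growth inhibition read as loss of luminescence after adding luciferase detection reagent.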
NS1 function inh: qHTS Assay for Inhibitors of Influenza NS1 Protein Function; Potency, µM (titrated, usually from 46.1 µM); 0.4% of 270,000 active; calls by dose curve; further: actives are rising curves; nearly all actives have a fitted effect of over 50% in size
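Compounds were scored for reversing the slow growth caused by influenza A NS1 in S. cerevisiae, measured by optical density at 600 nm. Assay medium contained 2% galactose at pH 6.0; NS1-free yeast of the same strain were the positive control.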
Hits are given with their value; 0 = inactive; ? = inconclusive; - = no result shown; + = active, no number; [ ] = remark or other dose. Unless noted, the call rests on the fitted dose curve; in most records, active means well fitted curve in the direction sought with a large enough effect; inconclusive means small, poorly fitted or top-dose-only effect, or another doubt; inactive means no such curve, though single readings can be large; an effect the other way counts as inactive or inconclusive.

SMILES	Shiga inhibitor	Cycloheximide cs	Pf growth 48h	Sm TGR block	Pf growth 96h	NS1 function inh
COc1ccc(C(=O)N2CCC(C(=O)Nc3ccc4c(c3)OCCO4)CC2)cc1	0	48.4	-	0	0	0
Cc1cc(C)n(-c2nc(NCCN(C)C)c3c4c(sc3n2)CCCC4)n1	0	0	?	0	0	0
O=C1CC(/C=C/c2ccc(Cl)cc2)=Nc2ccccc2N1	97	39	?	0	?	0
O=C(CCSc1nccn1Cc1ccccc1)N1CCOCC1	+	19.2	0	0	0	0
COc1ccc(C(C)=O)cc1CC(=O)Nc1ccc2c(c1)CCC2	0	0	?	0	?	0
O=C1c2ccccc2C(=O)c2c1ccc(O)c2O	-	-	0	-	0	-
CC1CCC2(CC1)NC(=O)N(NC(=O)c1cccs1)C2=O (centres undefined)	-	-	0	0	0	-
CCCCCCCC(=O)OCCOC(=O)CCCCCCC	0	0	-	-	-	-
COc1ccc(NC(=O)COc2coc(CN3CCc4ccccc4C3)cc2=O)cc1	-	-	0	0	13.1µM	-
Cc1ccc2nc(/C(C#N)=C\c3cc(O)ccc3[N+](=O)[O-])[nH]c2c1	0	36.0	0	0	0[5.75 µM]	0
Cc1ccc(Nc2nc(N)nc(CSc3nncn3C)n2)cc1	63.7	27.9	0	0	0	0
Cc1ccccc1NC(=S)NC(=O)c1cc(-c2ccccc2)nc2ccccc12	0	0	?	0	9.3µM	?
COc1ccccc1/C=c1\sc2nc(-c3ccco3)nn2c1=O	0	0	0	11µM	?	?
COCCN(CC(=O)Nc1ccccc1C(F)(F)F)C(=O)/C=C/c1ccc2ccccc2n1	-	-	?	0	15µM	-
CN(C)/C=C/C(=O)/C=C/c1cn(-c2ncc(C(F)(F)F)cc2Cl)c2ccccc12	0	0	13µM	0	?	0
CC(=O)c1ccc2c3c(cccc13)C(=O)N(CCc1ccccc1)C2=O	48.6	31.8	0	0	0	?
Cc1ccc(S(=O)(=O)NCCc2cn3ccsc3n2)cc1	-	-	-	0	-	-
O=C(Cn1c(=O)nc(-c2ccccc2)c2ccccc21)N1CCN(c2ccc(F)cc2)CC1	-	-	-	0	-	-
COC(=O)c1cccc(Cn2nnc3ccccc3c2=O)c1	0	0	0	0	-	0
O=C(Cc1ccccc1)Nc1ccc(NC(=O)c2ccco2)cc1	51	18	0	0	0	0
Cc1nn(Cc2ccc(Cl)cc2)c(C)c1NC(=O)c1noc2c1CCCCC2	0	0	?	0	0	0
O=C(NCc1cccnc1)c1cc(-c2ccccc2)on1	0	40	0	0	?	0
C/C(=N\NC(=O)Nc1ccccc1)c1ccccc1	0	20	0	0	0	0
COc1ccc(/C=C/C(=O)c2ccc(NC3=NCCCS3)cc2)cc1OC	0	0	?	0	?	-
N/C(=N\OC(=O)c1ccco1)c1cccc(Br)c1	154.1	39.9	0	0	-	0
SMILES	Shiga inhibitor	Cycloheximide cs	Pf growth 48h	Sm TGR block	Pf growth 96h	NS1 function inh
Cc1nnc(Oc2ccc([N+](=O)[O-])cc2)c2ccccc12	0	0	0	0	0	0
CCCC(C(=O)NC1CCCC1)N(C(=O)Cn1nnc(-c2ccc(C)o2)n1)c1ccccc1OC (centres undefined)	0	0	10.4µM	0	-	0
Cc1ccc(COc2ccc(/C=N/O)cc2)cc1	87.3	43.1	0	0	0	0
Cc1ccc(C)c(OCCn2cc(/C=C(\C#N)C(=O)NCC3CCCO3)c3ccccc32)c1 (centres undefined)	0	0	2.62µM	0	1.65µM	?
CN(C)c1ccc(/C=C2/C(=N\O)C3CCN2CC3)cc1	89	41	0	0	0	0
O=C(COc1ccc(Cl)cc1)Nc1ccc(NC(=O)c2ccco2)cc1	0	0	0	0	0	0
C(=N\NCc1ccccc1)/c1ccc2ncccc2c1	79	38	0	0	0	0
CC1(C)C(C=C(Cl)Cl)C1C(=O)N1CCN(Cc2ccccc2)CC1 (centres undefined)	0	0	0	0	0	0
